PubChem BioAssay
The source made the active and inactive calls.

Key:
[1] = test system: PRMT1 (protein arginine N-methyltransferase 1); experiment: PRMT1 binders on small-molecule microarrays, primary screen, biochemical, small-molecule microarray, 635 nm fluorescence (AID 1088); settings: small-molecule microarray binding, higher = more signal;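 also: binding of Prmt1 protein to compounds spotted on small-molecule microarray slides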
[2] = yeast growth modulation, basal conditions, primary screen, YJM789 clinical isolate, OD600, 24 h (AID 1089);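 also: growth of clinical yeast isolate S. cerevisiae YJM 789 seeded 1000 cells per well; test concentration not given here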; settings: S. cerevisiae YJM789 growth, higher = more signal, called active from +8 up or from −8 down
[3] = fission yeast growth modulation, primary screen, strain 972, OD600, 24 h, no modulator (AID 1090);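 also: basal condition with compound alone and no growth modifier present; test concentration not given here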; settings: S. pombe 972 growth, higher = more signal, called active from +8 up or from −8 down
[4] = S. cerevisiae growth modulation with rapamycin, primary screen, strain BY4716, OD600, 96 h (AID 1091); settings: higher = more signal, called active from +8 up or from −8 down; also: test concentration not given here
[5] = biological target: Torsin-1A-interacting protein 2 (Homo sapiens) (UniProt Q8NFQ8); experiment: LULL1 binders on small-molecule microarray, primary screen, cell lysate, human LULL1 lysate, 635/667 nm fluorescence (AID 1092); settings: hLULL1 lysate binding, 635 nm fluorescence, higher = more signal;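 also: probe is lysate of COS7 cells overexpressing human LULL1; score merges per-feature 667 nm fluorescence with signal-to-noise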
[6] = E. coli growth modulation, two-sided OD650, primary screen, E. coli filamentation project, strain DRC41, 24 h (AID 1093); settings: OD650, 24 h, higher = more signal, called active from +8 up or from −8 down;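 also: MC1000 strain lacking acrAB efflux and sulA so SOS filamentation is blocked; test concentration not given here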
[7] = small-molecule microarray binders of probe aLefty2, primary screen, biochemical, biotinylated probe, 635/667 nm fluorescence (AID 1094); settings: higher = more signal;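 also: score merges spot fluorescence near 667 nm with spot signal-to-noise ratio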
[8] = test system: Noggin (protein binding on small-molecule microarray); experiment: Noggin binders on small-molecule microarray, primary screen, biochemical, 635/667 nm fluorescence (AID 1095); settings: 635 nm fluorescence, higher = more signal;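 also: score merges 667 nm feature fluorescence with signal to noise over triplicate slides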
[9] = biological target: Neurogenic locus notch homolog protein 3 (Homo sapiens) (UniProt Q9UM47); experiment: NOTCH3 binders on small-molecule microarray, primary screen, biochemical, 635/667 nm fluorescence (AID 1096); settings: NOTCH3 binding, 635 nm fluorescence, higher = more signal
[10] = small-molecule microarray binders of probe aEGFR, primary screen, biochemical, biotinylated probe, 635/667 nm fluorescence (AID 1097); settings: higher = more signal;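 also: probe is a biotinylated anti-EGFR antibody binding compounds printed on slides; score combines fluorescence near 667 nm and signal to noise of each spot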
[11] = test system: Plasmodium falciparum Sir2 (PF13_0152, Sir2A); experiment: pfSir2 binders on small-molecule microarrays, primary screen, biochemical, small-molecule microarray, 635 nm fluorescence (AID 1098); settings: small-molecule microarray binding, fluorescence 635 nm; higher = more signal;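 also: score merges spot fluorescence intensity with its signal-to-noise ratio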
[12] = small-molecule microarray binders of probe aDKK1, primary screen, biochemical, biotinylated probe, 635/667 nm fluorescence (AID 1099); settings: higher = more signal;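 also: score merges 667nm spot fluorescence with signal to noise across triplicate slides; reference of the scale not given here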
[13] = small-molecule microarray binders of probe aCHRDL2, primary screen, biochemical, biotinylated probe, 635/667 nm fluorescence (AID 1100); settings: higher = more signal
[14] = splicing luciferase reporter signal modulators, primary screen, spliceosome inhibition project, cell-based, HEK293, splice +/- reporter (AID 1101); settings: luminescence, 24 h, higher = more signal, called active from +8 up or from −8 down;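 also: HEK293 cells carrying a splicing-competent luciferase reporter gene; test concentration not given here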
[15] = biological target: Fibroblast growth factor 10 (Homo sapiens) (UniProt O15520); experiment: FGF10 binders on small-molecule microarrays, primary screen, biochemical, small-molecule microarray, 635 nm fluorescence (AID 1102); settings: FGF10 binding, fluorescence 635 nm, higher = more signal
[16] = test system: glycogen synthase kinase-3 (GSK3A per assay name; protocol says GSK3B); experiment: GSK3 binders on small-molecule microarrays, primary screen, biochemical, small-molecule microarray, 635 nm fluorescence, GSK3A (AID 1103); settings: small-molecule microarray binding, fluorescence 635 nm; higher = more signal; also: the record names both GSK3A and GSK3B
[17] = biological target: Epidermal growth factor receptor (Homo sapiens) (UniProt P00533); experiment: EGFR binders on small-molecule microarrays, primary screen, biochemical, small-molecule microarray, 635 nm fluorescence (AID 1104); settings: EGFR binding, higher = more signal;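 also: score merges 667 nm emission intensity with spot signal to noise over triplicate slides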
[18] = biological target: Follistatin-related protein 3 (Homo sapiens) (UniProt O95633); experiment: FSTL3 binders on small-molecule microarrays, primary screen, biochemical, small-molecule microarray, 635 nm fluorescence (AID 1105); settings: FSTL3 binding, higher = more signal;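 also: score merges emission near 667 nm and signal to noise per printed spot across three slides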
[19] = biological target: Dickkopf-related protein 1 (Homo sapiens) (UniProt O94907); experiment: DKK1 binders on small-molecule microarrays, primary screen, biochemical, small-molecule microarray, 635 nm fluorescence scan (AID 1106); settings: DKK1 binding, higher = more signal;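 also: score merges emission near 667 nm with signal to noise over three replicate slides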
[20] = test system: Inhibin beta A chain (activin A); experiment: INHBA (activin A) binders on microarrays, primary screen, biochemical, small-molecule microarray, 635 nm fluorescence scan (AID 1107); settings: small-molecule microarray binding, higher = more signal;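 also: mouse activin A protein probed at 4.33 µg/mL on printed slides; score merges bound-protein fluorescence near 667 nm with spot signal-to-noise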

Chain of Dickkopf-related protein 1 (Homo sapiens) (O94907 whole entry, looked up): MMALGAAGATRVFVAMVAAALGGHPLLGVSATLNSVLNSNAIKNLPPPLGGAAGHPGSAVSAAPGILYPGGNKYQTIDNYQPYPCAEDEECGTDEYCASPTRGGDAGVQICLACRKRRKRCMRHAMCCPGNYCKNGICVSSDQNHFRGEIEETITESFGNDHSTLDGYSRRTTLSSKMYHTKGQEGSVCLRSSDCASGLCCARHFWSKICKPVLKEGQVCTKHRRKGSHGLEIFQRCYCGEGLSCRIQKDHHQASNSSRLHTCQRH
Chain of Epidermal growth factor receptor (Homo sapiens) (P00533 whole entry, looked up): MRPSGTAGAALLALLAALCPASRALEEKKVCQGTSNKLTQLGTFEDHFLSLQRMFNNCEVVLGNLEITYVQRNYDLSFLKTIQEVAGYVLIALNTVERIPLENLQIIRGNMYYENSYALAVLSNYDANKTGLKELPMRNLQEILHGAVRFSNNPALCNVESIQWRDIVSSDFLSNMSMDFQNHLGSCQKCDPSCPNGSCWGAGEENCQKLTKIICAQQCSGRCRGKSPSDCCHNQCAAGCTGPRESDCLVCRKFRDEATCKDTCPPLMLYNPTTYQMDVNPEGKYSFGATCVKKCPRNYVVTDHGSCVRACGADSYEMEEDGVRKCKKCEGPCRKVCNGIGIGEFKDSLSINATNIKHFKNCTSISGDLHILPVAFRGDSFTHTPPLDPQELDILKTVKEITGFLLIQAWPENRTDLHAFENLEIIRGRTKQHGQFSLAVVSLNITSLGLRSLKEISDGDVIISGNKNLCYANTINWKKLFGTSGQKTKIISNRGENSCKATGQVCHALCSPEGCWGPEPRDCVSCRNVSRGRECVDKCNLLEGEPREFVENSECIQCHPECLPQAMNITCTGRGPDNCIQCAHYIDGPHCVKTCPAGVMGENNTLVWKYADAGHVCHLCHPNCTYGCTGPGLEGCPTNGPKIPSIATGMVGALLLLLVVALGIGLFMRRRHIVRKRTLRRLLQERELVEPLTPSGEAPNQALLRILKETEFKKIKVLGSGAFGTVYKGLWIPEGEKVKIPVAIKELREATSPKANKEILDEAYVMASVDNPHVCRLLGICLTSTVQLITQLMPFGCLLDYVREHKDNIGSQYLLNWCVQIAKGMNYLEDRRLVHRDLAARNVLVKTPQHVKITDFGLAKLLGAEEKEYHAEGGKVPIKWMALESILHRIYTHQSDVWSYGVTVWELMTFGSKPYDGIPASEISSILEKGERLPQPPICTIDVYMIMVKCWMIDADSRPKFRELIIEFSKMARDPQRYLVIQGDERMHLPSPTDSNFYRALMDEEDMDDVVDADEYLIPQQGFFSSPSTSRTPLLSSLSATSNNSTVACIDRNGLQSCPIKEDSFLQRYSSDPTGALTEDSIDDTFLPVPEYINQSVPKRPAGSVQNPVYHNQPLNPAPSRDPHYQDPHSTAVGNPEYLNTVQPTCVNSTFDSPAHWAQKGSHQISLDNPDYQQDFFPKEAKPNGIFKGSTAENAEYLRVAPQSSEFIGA
Chain of Follistatin-related protein 3 (Homo sapiens) (O95633 whole entry, looked up): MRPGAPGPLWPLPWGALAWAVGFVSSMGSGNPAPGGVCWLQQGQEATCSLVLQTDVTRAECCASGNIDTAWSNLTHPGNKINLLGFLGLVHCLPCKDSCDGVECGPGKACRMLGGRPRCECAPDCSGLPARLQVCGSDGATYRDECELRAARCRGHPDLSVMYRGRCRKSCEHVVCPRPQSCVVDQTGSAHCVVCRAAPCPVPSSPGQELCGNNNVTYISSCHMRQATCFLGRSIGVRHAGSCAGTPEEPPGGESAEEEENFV
Chain of Neurogenic locus notch homolog protein 3 (Homo sapiens) (Q9UM47 whole entry, looked up): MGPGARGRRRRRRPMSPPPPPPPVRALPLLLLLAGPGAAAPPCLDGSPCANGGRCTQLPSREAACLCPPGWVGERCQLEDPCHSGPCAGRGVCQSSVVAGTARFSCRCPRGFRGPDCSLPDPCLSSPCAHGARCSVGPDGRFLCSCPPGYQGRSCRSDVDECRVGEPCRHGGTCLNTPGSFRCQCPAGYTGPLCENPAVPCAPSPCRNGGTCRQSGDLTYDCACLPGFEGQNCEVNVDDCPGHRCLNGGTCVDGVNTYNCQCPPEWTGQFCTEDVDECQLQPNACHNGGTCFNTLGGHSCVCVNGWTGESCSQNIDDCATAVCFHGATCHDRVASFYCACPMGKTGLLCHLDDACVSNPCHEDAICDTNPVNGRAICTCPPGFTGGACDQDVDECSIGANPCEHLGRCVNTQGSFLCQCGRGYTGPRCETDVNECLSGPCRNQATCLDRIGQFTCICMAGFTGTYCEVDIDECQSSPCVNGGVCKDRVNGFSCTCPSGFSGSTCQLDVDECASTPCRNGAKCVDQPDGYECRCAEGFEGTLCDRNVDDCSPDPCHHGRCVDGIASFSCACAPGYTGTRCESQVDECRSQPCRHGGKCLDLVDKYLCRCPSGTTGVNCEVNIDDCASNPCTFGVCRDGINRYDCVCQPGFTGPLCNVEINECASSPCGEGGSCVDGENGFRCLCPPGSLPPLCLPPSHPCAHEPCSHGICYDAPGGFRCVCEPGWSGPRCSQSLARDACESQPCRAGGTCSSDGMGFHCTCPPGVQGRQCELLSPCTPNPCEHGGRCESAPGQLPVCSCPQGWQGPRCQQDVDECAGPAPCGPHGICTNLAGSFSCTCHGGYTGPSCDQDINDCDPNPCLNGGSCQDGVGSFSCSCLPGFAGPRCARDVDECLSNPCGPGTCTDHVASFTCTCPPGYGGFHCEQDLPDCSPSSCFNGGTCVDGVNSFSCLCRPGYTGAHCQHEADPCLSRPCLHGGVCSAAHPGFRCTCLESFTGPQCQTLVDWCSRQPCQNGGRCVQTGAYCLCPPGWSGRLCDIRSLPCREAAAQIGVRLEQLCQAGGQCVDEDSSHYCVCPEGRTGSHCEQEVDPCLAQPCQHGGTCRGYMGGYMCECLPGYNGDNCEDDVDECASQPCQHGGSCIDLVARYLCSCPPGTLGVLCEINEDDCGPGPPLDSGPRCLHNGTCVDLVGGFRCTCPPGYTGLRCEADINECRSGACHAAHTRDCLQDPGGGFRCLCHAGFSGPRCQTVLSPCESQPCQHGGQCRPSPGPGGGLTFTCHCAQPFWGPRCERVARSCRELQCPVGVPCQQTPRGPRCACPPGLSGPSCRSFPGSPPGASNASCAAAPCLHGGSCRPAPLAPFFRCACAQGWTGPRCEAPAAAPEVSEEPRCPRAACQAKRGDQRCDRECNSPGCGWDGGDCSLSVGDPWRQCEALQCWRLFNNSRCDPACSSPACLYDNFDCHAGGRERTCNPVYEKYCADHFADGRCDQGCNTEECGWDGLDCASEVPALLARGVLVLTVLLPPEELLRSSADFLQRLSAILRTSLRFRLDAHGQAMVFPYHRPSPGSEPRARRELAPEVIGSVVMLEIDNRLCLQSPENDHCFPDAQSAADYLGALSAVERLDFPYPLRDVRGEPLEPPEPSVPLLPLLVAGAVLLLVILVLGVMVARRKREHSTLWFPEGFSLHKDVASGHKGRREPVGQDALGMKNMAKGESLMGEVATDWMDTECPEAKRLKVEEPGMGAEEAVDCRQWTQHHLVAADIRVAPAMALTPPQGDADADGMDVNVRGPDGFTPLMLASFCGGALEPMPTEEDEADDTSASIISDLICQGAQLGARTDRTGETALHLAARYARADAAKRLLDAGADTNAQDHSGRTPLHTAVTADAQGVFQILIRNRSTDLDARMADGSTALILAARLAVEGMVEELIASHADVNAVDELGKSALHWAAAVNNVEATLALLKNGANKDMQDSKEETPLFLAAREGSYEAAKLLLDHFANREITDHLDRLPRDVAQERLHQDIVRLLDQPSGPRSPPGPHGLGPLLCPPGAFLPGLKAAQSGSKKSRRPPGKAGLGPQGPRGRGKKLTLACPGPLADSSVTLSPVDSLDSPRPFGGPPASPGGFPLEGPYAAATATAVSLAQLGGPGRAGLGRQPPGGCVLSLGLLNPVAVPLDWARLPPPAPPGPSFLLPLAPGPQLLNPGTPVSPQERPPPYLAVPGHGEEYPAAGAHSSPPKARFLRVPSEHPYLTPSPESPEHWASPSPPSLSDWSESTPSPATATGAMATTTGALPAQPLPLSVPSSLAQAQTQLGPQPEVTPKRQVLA
Chain of Fibroblast growth factor 10 (Homo sapiens) (O15520 whole entry, looked up): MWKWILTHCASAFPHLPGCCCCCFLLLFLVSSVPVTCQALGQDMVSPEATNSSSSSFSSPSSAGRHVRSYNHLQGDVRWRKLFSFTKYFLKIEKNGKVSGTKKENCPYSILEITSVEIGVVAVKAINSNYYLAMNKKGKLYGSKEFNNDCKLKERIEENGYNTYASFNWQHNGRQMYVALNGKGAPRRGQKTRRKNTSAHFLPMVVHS
Chain of Torsin-1A-interacting protein 2 (Homo sapiens) (Q8NFQ8 whole entry, looked up): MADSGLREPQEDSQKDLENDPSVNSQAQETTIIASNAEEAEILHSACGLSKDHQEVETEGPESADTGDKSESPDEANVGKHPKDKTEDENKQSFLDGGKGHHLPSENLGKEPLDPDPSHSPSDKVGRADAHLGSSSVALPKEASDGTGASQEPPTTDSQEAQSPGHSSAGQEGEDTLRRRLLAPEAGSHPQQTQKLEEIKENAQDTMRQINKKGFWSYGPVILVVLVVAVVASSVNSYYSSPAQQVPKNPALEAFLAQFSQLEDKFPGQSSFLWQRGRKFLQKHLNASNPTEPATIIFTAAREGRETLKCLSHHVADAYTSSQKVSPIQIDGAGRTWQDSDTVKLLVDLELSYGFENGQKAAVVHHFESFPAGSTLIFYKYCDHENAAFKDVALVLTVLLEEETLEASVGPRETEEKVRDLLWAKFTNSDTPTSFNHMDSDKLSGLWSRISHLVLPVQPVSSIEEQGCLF

Structure (SMILES)	composite z-score [1]	z-score [2]	z-score [3]	z-score [4]	composite z-score [5]	z-score [6]	composite z-score [7]	composite z-score [8]	composite z-score [9]	composite z-score [10]	composite z-score [11]	composite z-score [12]	composite z-score [13]	z-score [14]	composite z-score [15]	composite z-score [16]	composite z-score [17]	composite z-score [18]	composite z-score [19]	composite z-score [20]
CO[C@H]1O[C@H](CO)[C@@H](OC(=O)Nc2ccccc2)[C@H](OC(=O)Nc2ccccc2)[C@H]1OC(=O)Nc1ccccc1	1.43	1.55 (inactive)	0.759 (inactive)	0.997 (inactive)	3.49	0.758 (inactive)	-0.134	0.772	0.814	-0.0978	1.48	-0.0074	-0.0165	-0.405 (inactive)	1.48	1.25	0.0428	0.41	0.183	0.232
[N-]=[N+]=NCc1ccccc1[C@@H]1OC(c2ccc(OCCCO)cc2)=N[C@]1(Cc1ccccc1N=[N+]=[N-])C(=O)O	1.48	-0.282 (inactive)	-1.64 (inactive)	-0.794 (inactive)	3.13	-0.0956 (inactive)	0.515	-0.0626	1.11	0.439	1.45	1.35	1.11	-1.48 (inactive)	1.15	1.26	0.268	1.03	-0.075	0.848
C#CCN1[C@@H](Cc2ccccc2)C(=O)O[C@H](Cc2ccccc2)[C@@H]1/C=C/C1CC1	-0.101	0.295 (inactive)	-0.361 (inactive)	0.148 (inactive)	1.14	0.855 (inactive)	-0.185	0.33	0.246	-0.0422	0.345	-0.251	-0.505	-0.29 (inactive)	0.209	0.524	-0.333	0.22	0.156	0.781
C[C@]1(C(=O)O)c2ccccc2C(=O)N(Cc2cc(F)cc(C(F)(F)F)c2)[C@H]1c1ccc(CO)cc1	0.413	-0.994 (inactive)	-1.3 (inactive)	-1.9 (inactive)	1.64	0.581 (inactive)	-0.153	1.04	0.137	-0.115	1.64	-0.0944	0.249	0.395 (inactive)	0.139	-0.429	0.213	0.0304	-0.336	0.561
C=CCC(OC(C)=O)[C@@H]1[C@@H](N(Cc2ccc(-c3ccccc3)cc2)C(=O)c2cccc3ccccc23)c2cc(OCCCO)ccc2N1C(=O)Cc1ccc(OC)cc1 (stereo not given in full)	-0.159	-0.774 (inactive)	0.0643 (inactive)	-0.631 (inactive)	-0.203	-1.09 (inactive)	0.0748	0.417	-0.477	0.122	0.057	0.267	0.516	-0.149 (inactive)	0.345	-0.102	0.0253	0.13	-0.113	1.37
C=C(C)[C@@H]1CC=C(C(O)C2C=CC3C(=O)N(C)C(=O)C3N2Nc2ccc([N+](=O)[O-])cc2[N+](=O)[O-])CC1 (stereo not given in full)	1.32	0.513 (inactive)	1.79 (inactive)	0.966 (inactive)	3.52	-0.476 (inactive)	0.519	0.263	1.07	0.358	0.626	0.989	1.05	1.86 (inactive)	0.85	1.28	0.963	1.04	0.0615	1.35
COCCCNC(=O)[C@@]1(CCC(=O)OC(C)(C)C)COC(c2ccc(OCCCO)cc2)=N1	1.59	-0.649 (inactive)	0.132 (inactive)	-2.07 (inactive)	3.51	0.488 (inactive)	-0.0906	0.337	0.571	-0.13	1.64	0.117	0.523	-1.09 (inactive)	0.693	0.986	-0.106	0.219	-0.0833	0.64
CN(C)C(=O)[C@@]1(Cc2ccccc2CN=[N+]=[N-])COC(c2ccc(OCCCO)cc2)=N1	0.688	-0.352 (inactive)	-7.06 (inactive)	31.3 (active)	2.65	2.21 (inactive)	0.0781	-0.543	0.132	-0.152	0.508	0.42	1.01	-0.51 (inactive)	-0.0391	-0.958	-0.916	-0.522	-1.19	0.744
COC(=O)[C@@]1(Cc2ccc(OC)cc2)[C@H]2c3cc(C(=O)N4CCCC4)n(Cc4c(CO)[nH]cc(C)c4=O)c3C[C@H]2CN1C(=O)c1ccccc1	0.413	-1.56 (inactive)	0.801 (inactive)	0.147 (inactive)	3.35	-0.391 (inactive)	0.601	-0.243	0.381	-0.0728	0.488	2.01	1.13	-1.14 (inactive)	0.404	0.237	-0.0221	0.158	-0.59	1.02
COC(=O)[C@@]1(Cc2ccc(F)cc2)[C@H]2c3cc(C(=O)N4CCCC4)n(Cc4ccccn4)c3C[C@H]2CN1C(=O)c1ccccc1	0.159	0.269 (inactive)	-0.289 (inactive)	0.856 (inactive)	3.32	-1.76 (inactive)	0.361	-0.108	0.841	0.33	0.919	0.757	1.08	-1.88 (inactive)	0.426	0.453	0.214	0.156	-0.398	0.855
